# Assay results reported in the supplement of paper PMC8728848.
# About 410 targets per protein were measured; listed, in parts, are those with the strongest signals and a random draw of the rest.
# How the values were obtained:
# Assay in all cases: glycan array binding signal (z-score within array); higher = stronger binding
# Details in all cases: glycan notation: IUPAC condensed, linker removed
# [1] = target: Fuc(a1-2)Gal(b1-3)GalNAc(b1-4)[Neu5Ac(a2-3)]Gal(b1-4)Glc
# How it was run: (§1)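 Arrays were curated from the Consortium for Functional Glycomics database, 3228 in total, and kept only where the protein sequence was available. Binding is expressed as a within-array Z-score. This score was averaged across arrays of the same protein sequence at different concentrations or buffers and across linkers, and negative values can be read as non-binding.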
# [2] = target: Fuc(a1-2)Gal(b1-3)[Fuc(a1-4)]GlcNAc
# How it was run: as §1
# [3] = target: Fuc(a1-2)Gal(b1-3)[Fuc(a1-4)]GlcNAc(b1-2)Man(a1-3)[Fuc(a1-2)Gal(b1-3)[Fuc(a1-4)]GlcNAc(b1-2)Man(a1-6)]Man(b1-4)GlcNAc(b1-4)GlcNAc
# How it was run: as §1
# [4] = target: Fuc(a1-2)Gal(b1-4)Glc6S
# How it was run: as §1
# [5] = target: Fuc(a1-2)Gal(b1-4)GlcNAc(b1-3)Gal(b1-4)GlcNAc(b1-3)Gal(b1-4)GlcNAc
# How it was run: as §1
# [6] = target: Fuc(a1-2)Gal(b1-4)[Fuc(a1-3)]GlcNAc(b1-3)[Neu5Ac(a2-6)Gal(b1-4)GlcNAc(b1-6)]Gal(b1-4)Glc
# How it was run: as §1
# [7] = target: Fuc(a1-2)Gal6S(b1-4)Glc6S
# How it was run: as §1
# [8] = target: Fuc(a1-2)[Gal(a1-3)]Gal(b1-3)GlcNAc
# How it was run: as §1
# [9] = target: Fuc(a1-2)[Gal(a1-3)]Gal(b1-3)GlcNAc(b1-3)GalNAc
# How it was run: as §1
# [10] = target: Fuc(a1-2)[Gal(a1-3)]Gal(b1-4)GlcNAc(b1-2)Man(a1-3)[Fuc(a1-2)[Gal(a1-3)]Gal(b1-4)GlcNAc(b1-2)Man(a1-6)]Man(b1-4)GlcNAc(b1-4)GlcNAc
# How it was run: as §1
# [11] = target: Fuc(a1-2)[Gal(a1-3)]Gal(b1-4)GlcNAc(b1-6)GalNAc
# How it was run: as §1
# [12] = target: Fuc(a1-2)[GalNAc(a1-3)]Gal(b1-3)GlcNAc
# How it was run: as §1
# [13] = target: Fuc(a1-3)[Gal(b1-4)]GlcNAc(b1-4)Gal(b1-4)[Fuc(a1-3)]GlcNAc(b1-4)Gal(b1-4)[Fuc(a1-3)]GlcNAc
# How it was run: as §1
# [14] = target: Gal(a1-2)Gal
# How it was run: as §1
# [15] = target: Gal(b1-3)GalNAc
# How it was run: as §1
# [16] = target: Gal(b1-3)GlcNAc
# How it was run: as §1
# [17] = target: Gal(b1-3)GlcNAc(b1-3)Gal(b1-4)GlcNAc(b1-6)[Gal(b1-3)GlcNAc(b1-3)]Gal(b1-4)Glc
# How it was run: as §1
# [18] = target: Gal(b1-3)GlcNAc(b1-3)Gal(b1-4)[Fuc(a1-3)]GlcNAc(b1-6)[Gal(b1-3)GlcNAc(b1-3)]Gal(b1-4)Glc
# How it was run: as §1
# [19] = target: Gal(b1-4)GalNAc(b1-3)[Fuc(a1-2)]Gal(b1-4)GlcNAc
# How it was run: as §1
# [20] = target: Gal(b1-4)GlcNAc(b1-2)Man(a1-3)[Gal(b1-4)GlcNAc(b1-2)][GlcNAc(b1-4)]Man(b1-4)GlcNAc(b1-4)GlcNAc
# How it was run: as §1
# [21] = target: Gal(b1-4)GlcNAc(b1-2)Man(a1-3)[GlcNAc(b1-2)Man(a1-6)]Man(b1-4)GlcNAc(b1-4)GlcNAc
# How it was run: as §1
# [22] = target: Gal(b1-4)GlcNAc(b1-2)Man(a1-6)Man(b1-4)GlcNAc(b1-4)GlcNAc
# How it was run: as §1
# [23] = target: Gal(b1-4)GlcNAc(b1-2)Man(a1-6)[GlcNAc(b1-2)Man(a1-3)]Man(b1-4)GlcNAc(b1-4)GlcNAc
# How it was run: as §1
# [24] = target: Gal(b1-4)GlcNAc(b1-3)Gal(b1-4)GlcNAc
# How it was run: as §1
# [25] = target: Gal(b1-4)GlcNAc(b1-3)Gal(b1-4)GlcNAc(b1-3)Gal(b1-4)GlcNAc
# How it was run: as §1
# [26] = target: Gal(b1-4)GlcNAc(b1-3)Gal(b1-4)[Fuc(a1-3)GlcNAc(b1-6)]Gal(b1-4)Glc
# How it was run: as §1
# [27] = target: Gal3S(b1-4)GlcNAc6S
# How it was run: as §1
# [28] = target: Gal3S4S(b1-4)GlcNAc
# How it was run: as §1
# [29] = target: Gal6S(b1-4)GlcNAc6S
# How it was run: as §1
# [30] = target: GalNAc(b1-3)Gal(a1-4)Gal(b1-4)GlcNAc(b1-3)Gal(b1-4)Glc
# How it was run: as §1
# [31] = target: GalNAc4S6S(b1-4)GlcNAc
# How it was run: as §1
# [32] = target: GlcA(b1-3)GlcNAc
# How it was run: as §1
# [33] = target: GlcNAc(b1-3)[GlcNAc(b1-4)][GlcNAc(b1-6)]GlcNAc
# How it was run: as §1
# [34] = target: Kdn(a2-3)Gal(b1-3)GalNAc
# How it was run: as §1
# [35] = target: Kdn(a2-3)Gal(b1-3)GlcNAc
# How it was run: as §1
# [36] = target: Neu5Ac(a2-3)Gal(b1-3)GalNAc6S
# How it was run: as §1
# [37] = target: Neu5Ac(a2-3)Gal(b1-4)GlcNAc(b1-2)Man(a1-3)[Neu5Ac(a2-3)Gal(b1-4)GlcNAc(b1-2)Man(a1-6)]Man(b1-4)GlcNAc(b1-4)[Fuc(a1-6)]GlcNAc
# How it was run: as §1
# [38] = target: Neu5Ac(a2-3)Gal(b1-4)GlcNAc(b1-3)Gal(b1-4)[Fuc(a1-3)]GlcNAc
# How it was run: as §1
# [39] = target: Neu5Ac(a2-6)Gal(b1-4)GlcNAc(b1-2)Man(a1-3)[Gal(b1-4)GlcNAc(b1-2)Man(a1-6)]Man(b1-4)GlcNAc(b1-4)GlcNAc
# How it was run: as §1
# [40] = target: Neu5Ac(a2-6)Gal(b1-4)GlcNAc(b1-2)Man(a1-3)[GlcNAc(b1-2)Man(a1-6)]Man(b1-4)GlcNAc(b1-4)GlcNAc
# How it was run: as §1
# [41] = target: Neu5Ac(a2-6)GlcNAc(b1-4)GlcNAc
# How it was run: as §1
# [42] = target: Neu5Ac(b2-6)Gal(b1-4)GlcNAc
# How it was run: as §1
# [43] = target: Neu5Gc(a2-6)GalNAc
# How it was run: as §1
binder,measurement,setting,value
"PRKCE (Homo sapiens), Q02156 (protein) MVVFNGLLKIKICEAVSLKPTAWSLRHAVGPRPQTFLLDPYIALNVDDSRIGQTATKQKTNSPAWHDEFVTDVCNGRKIELAVFHDAPIGYDDFVANCTIQFEELLQNGSRHFEDWIDLEPEGRVYVIIDLSGSSGEAPKDNEERVFRERMRPRKRQGAVRRRVHQVNGHKFMATYLRQPTYCSHCRDFIWGVIGKQGYQCQVCTCVVHKRCHELIITKCAGLKKQETPDQVGSQRFSVNMPHKFGIHNYKVPTFCDHCGSLLWGLLRQGLQCKVCKMNVHRRCETNVAPNCGVDARGIAKVLADLGVTPDKITNSGQRRKKLIAGAESPQPASGSSPSEEDRSKSAPTSPCDQEIKELENNIRKALSFDNRGEEHRAASSPDGQLMSPGENGEVRQGQAKRLGLDEFNFIKVLGKGSFGKVMLAELKGKDEVYAVKVLKKDVILQDDDVDCTMTEKRILALARKHPYLTQLYCCFQTKDRLFFVMEYVNGGDLMFQIQRSRKFDEPRSRFYAAEVTSALMFLHQHGVIYRDLKLDNILLDAEGHCKLADFGMCKEGILNGVTTTTFCGTPDYIAPEILQELEYGPSVDWWALGVLMYEMMAGQPPFEADNEDDLFESILHDDVLYPVWLSKEAVSILKAFMTKNPHKRLGCVASQNGEDAIKQHPFFKEIDWVLLEQKKIKPPFKPRIKTKRDVNNFDQDFTREEPVLTLVDEAIVKQINQEEFKGFSYFGEDLMP",glycan array binding signal (z-score),[1],-0.414
same,glycan array binding signal (z-score),[2],-0.08
same,glycan array binding signal (z-score),[3],3.82
same,glycan array binding signal (z-score),[4],0.01
same,glycan array binding signal (z-score),[5],-0.376
same,glycan array binding signal (z-score),[6],-0.275
same,glycan array binding signal (z-score),[7],3.89
same,glycan array binding signal (z-score),[8],-0.168
same,glycan array binding signal (z-score),[9],0.498
same,glycan array binding signal (z-score),[10],-0.355
same,glycan array binding signal (z-score),[11],4.32
same,glycan array binding signal (z-score),[12],-0.107
same,glycan array binding signal (z-score),[13],-0.315
same,glycan array binding signal (z-score),[14],0.035
same,glycan array binding signal (z-score),[15],-0.389
same,glycan array binding signal (z-score),[16],-0.364
same,glycan array binding signal (z-score),[17],-0.234
same,glycan array binding signal (z-score),[18],-0.277
same,glycan array binding signal (z-score),[19],0.061
same,glycan array binding signal (z-score),[20],-0.146
same,glycan array binding signal (z-score),[21],2.61
same,glycan array binding signal (z-score),[22],-0.31
same,glycan array binding signal (z-score),[23],1.3
same,glycan array binding signal (z-score),[24],-0.365
same,glycan array binding signal (z-score),[25],0.155
same,glycan array binding signal (z-score),[26],-0.176
same,glycan array binding signal (z-score),[27],6.34
same,glycan array binding signal (z-score),[28],8.77
same,glycan array binding signal (z-score),[29],3.2
same,glycan array binding signal (z-score),[30],-0.217
same,glycan array binding signal (z-score),[31],-0.211
same,glycan array binding signal (z-score),[32],-0.247
same,glycan array binding signal (z-score),[33],4.39
same,glycan array binding signal (z-score),[34],-0.132
same,glycan array binding signal (z-score),[35],-0.38
same,glycan array binding signal (z-score),[36],-0.364
same,glycan array binding signal (z-score),[37],-0.386
same,glycan array binding signal (z-score),[38],-0.192
same,glycan array binding signal (z-score),[39],0.571
same,glycan array binding signal (z-score),[40],3.58
same,glycan array binding signal (z-score),[41],-0.318
same,glycan array binding signal (z-score),[42],-0.121
same,glycan array binding signal (z-score),[43],-0.342
